Laboratory results taken from PubChem BioAssay AID1159580 (chemical genetic matrix, 2015).
The campaign covered roughly 5,500 compounds. About 2,000 (36%) were called active. About 18% were inconclusive and are not listed. No stated cut-off is given here; in the data, active means normalized growth mostly below about 0.91 (no sharp cut-off); inconclusive means no clear call, values can overlap the other calls; inactive means mostly above about 0.92. This is one part of the list.

Assay: chemical genetic growth profiling, strain panel (AID 1159580);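 further: tested at 20 µM; growth read once vehicle control cultures reached saturation at 30 °C; 1 = growth at the plate median or of vehicle wells; lower values mean less growth of the strain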
Conditions: S. cerevisiae deletion strains, growth OD

Measured: normalized growth

O=C(O[C@@H]1Cc2c(O)cc(O)cc2O[C@@H]1c1cc(O)c(O)c(O)c1)c1cc(O)c(O)c(O)c1
active: locus YKL190W, strain CNB1, active compounds read low 0.26 | locus YLL001W, strain dnm1, active compounds read low 0.897 | locus YLL026W, active compounds read low 0.899 | locus YLR027C, strain aat2, active compounds read low 0.829 | locus YLR039C, strain RIC1, active compounds read low 0.331 | locus YLR058C, strain SHM2, active compounds read low 0.373 | locus YLR221C, strain rsa3, active compounds read low 0.87 | locus YLR258W, strain gsy2, active compounds read low 0.898 | locus YLR262C, strain YPT6 (second series), active compounds read low 0.835 | locus YLR268W, strain sec22, active compounds read low 0.832 | locus YLR320W, strain mms22, active compounds read low 0.877 | locus YLR330W, strain CHS5, active compounds read low 0.776 | locus YLR342W, strain FKS1 (second series), active compounds read low 0.297 | locus YLR342W, strain FKS1, active compounds read low 0.649 | locus YLR357W, strain rsc2, active compounds read low 0.704 | locus YLR370C, strain arc18, active compounds read low 0.89 | locus YLR371W, strain rom2, active compounds read low 0.677 | locus YLR418C, strain cdc73, active compounds read low 0.625 | locus YML016C, strain PPZ1, active compounds read low 0.114 | locus YMR058W, strain fet3, active compounds read low 0.174 | locus YMR205C, strain PFK2, active compounds read low 0.821 | locus YMR223W, strain ubp8, active compounds read low 0.887 | locus YMR231W, strain pep5, active compounds read low 0.496 | locus YMR307W, strain GAS1, active compounds read low 0.429 | locus YNL067W, strain RPL9B, active compounds read low 0.692 | locus YNL071W, strain lat1, active compounds read low 0.878 | locus YNL128W, strain TEP1, active compounds read low 0.13 | locus YNL153C, strain GIM3, active compounds read low 0.665 | locus YNL209W, strain ssb2, active compounds read low 0.44 | locus YNL233W, strain BNI4, active compounds read low 0.651 | locus YNL322C, strain KRE1, active compounds read low 0.26 | locus YNR052C, strain pop2, active compounds read low 0.861 | locus YOL006C, strain TOP1, active compounds read low 0.324 | locus YOR001W, strain rrp6, active compounds read low 0.875 | locus YOR061W, strain CKA2, active compounds read low 0.484 | locus YOR069W, strain VPS5, active compounds read low 0.526 | locus YOR070C, strain gyp1, active compounds read low 0.767 | locus YOR080W, strain dia2, active compounds read low 0.754 | locus YOR083W, strain WHI5, active compounds read low 0.882 | locus YOR106W, strain vam3, active compounds read low 0.316 | locus YOR184W, strain ser1, active compounds read low 0.808 | locus YOR265W, strain rbl2, active compounds read low 0.912 | locus YOR270C, strain vph1, active compounds read low 0.499 | locus YPL051W, strain arl3, active compounds read low 0.539 | locus YPL055C, strain LGE1, active compounds read low 0.249 | locus YPL106C, strain sse1, active compounds read low 0.762 | locus YPL241C, strain CIN2, active compounds read low 0.741 | strain wtn01, active compounds read low 0.832
inactive: locus YKL009W, strain mrt4, active compounds read low 1.04 | locus YKL068W, active compounds read low 1 | locus YKL085W, strain MDH1 (second series), active compounds read low 1.01 | locus YKL085W, strain MDH1, active compounds read low 1.01 | locus YKL160W, strain elf1, active compounds read low 0.936 | locus YKR001C, strain vps1, active compounds read low 0.914 | locus YKR026C, strain gcn3, active compounds read low 0.998 | locus YKR091W, strain srl3, active compounds read low 0.996 | locus YLL041C, strain sdh2, active compounds read low 0.962 | locus YLR102C, strain apc9, active compounds read low 1.04 | locus YLR113W, strain HOG1, active compounds read low 1.06 | locus YLR262C, strain YPT6, active compounds read low 0.664 | locus YLR384C, strain iki3, active compounds read low 0.94 | locus YML032C, strain rad52, active compounds read low 1.01 | locus YML120C, strain ndi1, active compounds read low 0.967 | locus YML124C, strain tub3, active compounds read low 1 | locus YMR078C, strain ctf18, active compounds read low 1.01 | locus YMR125W, strain sto1, active compounds read low 1.07 | locus YMR129W, active compounds read low 0.973 | locus YNL183C, strain NPR1, active compounds read low 0.968 | locus YNL248C, strain rpa49, active compounds read low 0.952 | locus YNL250W, strain rad50, active compounds read low 1.02 | locus YNL271C, strain bni1, active compounds read low 1 | locus YNL298W, strain CLA4, active compounds read low 1 | locus YNL307C, strain MCK1, active compounds read low 0.99 | locus YNL322C, strain KRE1 (second series), active compounds read low 1.04 | locus YNR049C, strain mso1, active compounds read low 0.986 | locus YOL012C, strain htz1 0.219 | locus YOL147C, strain pex11, active compounds read low 0.97 | locus YOR136W, strain idh2, active compounds read low 0.966 | locus YOR144C, strain elg1, active compounds read low 0.971 | locus YOR231W, strain MKK1, active compounds read low 1.02 | locus YOR290C, strain snf2, active compounds read low 0.894 | locus YOR316C, strain cot1, active compounds read low 1.02 | locus YPL078C, strain atp4, active compounds read low 0.947 | locus YPL240C, strain hsp82, active compounds read low 0.98 | locus YPL256C, strain CLN2, active compounds read low 1.05 | locus YPR119W, strain clb2, active compounds read low 1.02 | locus YPR141C, strain kar3, active compounds read low 0.995 | locus YPR163C, strain tif3, active compounds read low 1.01 | locus YPR167C, strain met16, active compounds read low 0.951
